# From the supplement of paper PMC10338343
# ± gives the standard deviation. Over roughly 8,200 sequences, “pre-steady-state target cleavage rate” has its median near 0.024; the highest 2% begin near 1.3. The list comes from a sample in which the highest values are over-represented; it also holds similar and randomly drawn sequences.
# Test system: MIWI (PIWIL1) piRISC loaded with L1MC piRNA (30 nt)
# Test: pre-steady-state target cleavage rate (min^-1); MIWI and MILI are mouse PIWI proteins and EfPiwi is from a freshwater sponge; tags in brackets are library labels; higher = faster piRNA-guided slicing of the target
# Settings: guide: L1MC piRNA 5'p-UAACUAAAUACUAUGCAAGCUGUAGGUCCU
# Summary of the method: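 A transcribed, DNA-blocked target RNA library (0.1 nM) and 1 nM active affinity-purified piRISC bearing one synthetic guide were incubated in HEPES–potassium acetate buffer at 33 °C for 0–8 or 0–960 min, either with or without 500 nM GTSF1 partner protein. Uncleaved targets were sequenced, normalised to depth and to weakly complementary targets, and pooled over three trials, with k3 capped at 0.0001 min^-1. The pre-steady-state cleavage rate was derived with a burst-and-steady-state fit.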
# [1] = auxiliary factor: 500 nM mouse GTSF1
# [2] = auxiliary factor: none (no GTSF1)
Sequence,pre-steady-state target cleavage rate [1],pre-steady-state target cleavage rate [2]
UCCUCCUACAGCUUCGAUAGUAUUUAGUAA,0.263 ± 0.031,–
UCCUGGAACAGCUUCCAUAGUAUUUAGAAA,0.00998 ± 0.0048,–
UCCACCUACAGCUUGCAUAGUAUAAUCAAA,0.327 ± 0.056,–
AGGACCUACACCUUGCAUAGUAUUUAGUUA,1.17 ± 0.037,0.0855 ± 0.015
UGGACCAACAGCUUCCAUAGUAUUUAGUUA,0.0364 ± 0.0068,0.00383 ± 0.0016
AGGACCUACAGCUUGCAUAGUAUAUAGUUA,0.884 ± 0.066,0.0667 ± 0.017
UGGACCUACAGCUUGACAUAGUAUUUAGUUA,0.986 ± 0.1,0.00706 ± 0.0031
UCCUGGAUGUCCUUGCAUAGUAUUUAGUCA,0.0473 ± 0.011,0.00568 ± 0.0021
UCGACACUACAGCUUGCAUAGUAUUUAGUUA,0.961 ± 0.061,0.0557 ± 0.0088
UCCUGCUACAGCUUGCAUAUUAUUUAGUUA,1.31 ± 0.066,0.0449 ± 0.0088
UCCUGGAACAGCAUGCAUAGUAUUUAGUAA,0.695 ± 0.061,0.0107 ± 0.0026
UCCUCCUACAGCUUGGUUAGUAUUUAGUAA,0.523 ± 0.043,0.00502 ± 0.0015
UCGACCUACAGCUUCAUAGUAUUUAGUUA,1.14 ± 0.042,0.0128 ± 0.0025
UCGAGCUACAGCUUGGAUAGUAUUUAGUUA,1.11 ± 0.086,0.0477 ± 0.0076
UCGACCAACAGCUUGCAUUGUAUUUAGUUA,0.973 ± 0.028,0.0383 ± 0.008
UCCUGGUUCAGGUUGCAUAGUAUUUAGUUA,0.711 ± 0.051,0.0138 ± 0.0041
UGCACCUACAGCUUGCUUAGUAUUUAGUUA,1.25 ± 0.092,0.031 ± 0.0064
UGGACCUCACAGCUUGCAUAGUAUUUAGUUA,1.46 ± 0.084,0.0711 ± 0.014
UCCACCUACAGGUUGCAUAGUAUUUACAAA,0.336 ± 0.052,–
UCCUGGUUGAGCUUGCAUAGUAUUUAGAAA,0.135 ± 0.024,0.00555 ± 0.0033
UCCUGGUACAGCUUGCCAUAGUAUUUAGUUA,0.0951 ± 0.024,–

Sequence,pre-steady-state target cleavage rate [1],pre-steady-state target cleavage rate [2]
UCCUGCUACAGCUAGCAUAGAAUUUAGUUA,0.528 ± 0.048,0.0108 ± 0.0032
UCCACCUACCGCUUGCAUAGUAUUUAGUUA,1.11 ± 0.05,0.0544 ± 0.0086
UCCUCGAUCAGCUUGCAUAGUAUUUAGUUA,1.58 ± 0.056,0.0718 ± 0.013
UCCUGGAUCAGCUCUGCAUAGUAUUUAGUUA,0.985 ± 0.054,0.0138 ± 0.0041
AGGACCUACAGCAUGCAUAGUAUUUAGAAA,0.577 ± 0.059,0.00715 ± 0.0031
UCGACCUACAGCAUGGAUAGUAUUUAGUUA,1.59 ± 0.076,0.0294 ± 0.005
UCGACUCUACAGCUUGCAUAGUAUUUAGUUA,1.48 ± 0.06,0.0579 ± 0.0096
UGGACGUACAGCUUGCAAAGUAUUUAGUUA,1.3 ± 0.045,0.0558 ± 0.0096
UCCUGGAACAGCUUGGAUAGUAUUUACUUA,0.0518 ± 0.0087,0.0182 ± 0.0036
UCGACCUACAGCCUGCAUAGUAUUUAGUUA,1.41 ± 0.038,0.0857 ± 0.015
UGGACCUACAGCUUAGCAUAGUAUUUAGUUA,1.45 ± 0.08,0.0281 ± 0.0051
AGGACCUACAGGUUCCAUAGUAUUUAGUUA,0.659 ± 0.17,–
UGGACCUACUAGCUUGCAUAGUAUUUAGUUA,0.63 ± 0.036,0.0509 ± 0.01
UCCUCCAUACAGCUUGCAUAGUAUUUAGUUA,0.364 ± 0.019,0.0335 ± 0.0051
AGGACCUACAGCUUGCAUAGUAUUUAGUGA,1.01 ± 0.085,0.0934 ± 0.018
UCCUCGAUCAGCUUGCAUAGUAUUUAGUAA,1.06 ± 0.048,0.04 ± 0.0086
UCCUCCUACAGCUUGUAUAGUAUUUAGUUA,1.38 ± 0.042,0.0427 ± 0.008
UGGUCCUACAGCUUGCUUAGUAUUUAGUUA,1.21 ± 0.035,0.0478 ± 0.0087
UCCUGGAACAGGUAGCAUAGUAUUUAGUUA,0.266 ± 0.026,0.00407 ± 0.0017
UCCUGGAACAGCUUGGUAAGUAUUUAGUUA,0.00797 ± 0.0031,–
UCCUGGAACUGCAUGCAUAGUAUUUAGUUA,0.442 ± 0.035,0.00687 ± 0.0019

Sequence,pre-steady-state target cleavage rate [1],pre-steady-state target cleavage rate [2]
UCGACCUACUGCUUGCUUAGUAUUUAGUUA,1.52 ± 0.061,0.031 ± 0.0067
UCCUGCUGCAGCUUGCAUAGUAUUUAGUUA,1.27 ± 0.058,0.0512 ± 0.011
UCGACCUACAGCUUGCAUAGAAUUUUCAAA,0.369 ± 0.059,–
AGGACCUACAGCUUGCAUAGUUUUUAGAUA,0.259 ± 0.034,0.0189 ± 0.0055
UCCUGCUACAGCUUCCAUAGAAUUUAGUUA,0.0338 ± 0.013,–
UCCUGGUACACCUUGCAUAGUUUUUAGUUA,0.0764 ± 0.027,0.0132 ± 0.0038
UGGACCAACAGCUUGCAUAGUAUUUAGUAA,1.17 ± 0.06,0.0641 ± 0.015
UCCACCUACAGCUUGCAUAGUAUUAAGAAA,0.351 ± 0.054,–
AGGACCUACUGCUUGGAUAGUAUUUAGUUA,1.34 ± 0.052,0.061 ± 0.0085
UGGACCUACAGCUGGCAUAGUAUUUAGUUA,1.04 ± 0.044,0.0463 ± 0.011
UCCUGGUACAGCUUGCAUAGUAUUUAGAUUA,0.179 ± 0.046,0.0165 ± 0.0061
AGGACCUAUCAGCUUGCAUAGUAUUUAGUUA,1.25 ± 0.055,0.0769 ± 0.013
UCGACCUACGGCUUGCAUAGUAUUUAGUUA,1.35 ± 0.053,0.069 ± 0.011
UCCUGCAACAGCUUGCAUAGUAUUUAGUAA,1.22 ± 0.083,0.0736 ± 0.021
UGGACCUACUGCUUGCAUAGUAUUUAGUAA,0.708 ± 0.039,0.0421 ± 0.008
UCGACGAUCAGCUUGCAUAGUAUUUAGUAA,1.05 ± 0.063,0.048 ± 0.011
UCGACCUACUGCUUGCAUAGUAUUUAGAUA,0.273 ± 0.023,0.0197 ± 0.0035
UCCUGGAACAGUUGCAUAGUAUUUAGUUA,0.337 ± 0.022,0.00545 ± 0.0021
UCCUCCAACAGCUUGCAUAGUAUUUAGUAA,0.675 ± 0.03,0.0256 ± 0.0063
UGCACCUACUGCUUGCAUAGUAUUUAGUUA,1.16 ± 0.097,0.0725 ± 0.014
